EPAC2 antagonist – blocks human EPAC2 exchange factor | EPAC2 GEF exchange of Rap1B-BODIPY-GDP, fluorescence | AID 720708 | hit rate 0.18% among 360,000 | Q8WZA2 | Potency, µM (highest dose often 114 µM), without a hit: at the highest dose activity, negative = inhibition, actives largely listed as inhibitors; further: potency means the concentration at half of the fitted maximal effect; on the % scale 0 is the no-effect control and ±100 the full control effect; nearly all actives have a fitted effect of over 45% in size
EPAC1 agonist – agonists of human EPAC1 | Potency, µM (top dose mostly 154 µM), inactives show at the highest dose activation, hits mostly activators | EPAC1 agonist qHTS, biochemical assay; response scale: 100% = response to 6.5 mM cAMP | hit rate 0.073% among 360,000 | O95398 | AID 720707; further: potency means the concentration at half of the fitted maximal effect; nearly all actives have a fitted effect of over 60% in size
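Nucleotide exchange assay: 100 nM EPAC1 with 250 nM Rap1B loaded with BODIPY-GDP and 50 uM GDP, room temperature. Fluorescence (480/540 nm) read every 5 min for 30 min; signal change normalized to 6.5 mM cAMP as full agonist.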
EPAC2 agonist – EPAC2 (human) agonism; Q8WZA2; EPAC2 activation, biochemical qHTS; response scale: 100% = 6.5 mM cAMP response; Potency, µM (titrated, usually from 154 µM), for inactives: top-dose activation, most hits filed as activators; hit rate 0.079% among 360,000; AID 720711; further: potency means the concentration at half of the fitted maximal effect; nearly all actives have a fitted effect of over 50% in size
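Guanine nucleotide exchange by EPAC2 is measured as reduced fluorescence of BODIPY-GDP once it is released from 250 nM Rap1B. Plates are read kinetically for 30 min at room temperature; results are scaled to 6.5 mM cAMP.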
PTHR1 ag – PTHR1 (human) receptor agonism. hit rate 0.075% among 410,000. AID 743266. Potency, µM (highest dose often 115 µM), inactives show at the highest dose activation, usual class: activators. HEK293 GP2 PTHR1 cells, GloSensor cAMP luminescence, 1 h. Q03431; further: potency means the concentration at half of the fitted maximal effect; nearly all actives have a fitted effect of over 55% in size
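HEK-293-derived GP2 cells expressing PTHR1 and a GloSensor cAMP reporter, 3,000/well, plated overnight, given luciferin plus IBMX (each 0.5 mM as added) for 1 h at 37 °C, then compound for 1 h at 37 °C. Luminescence was read after 15 min at room temperature.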
TSHR antagonist – antagonists of human thyroid stimulating hormone receptor. P16473. TSHR-expressing cells, TSH-stimulated cAMP HTRF, 2 h; stronger effect = lower value. activity change, negative = inhibition, % at 11.5 µM. hit rate 0.2% among 330,000. AID 504810;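 active means activity change below a set negative limit, meaning inhibition stronger than a set level, cut at about -70% in these data; inconclusive means activity change between two set negative limits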; further: on the % scale 0 is the no-effect control and ±100 the full control effect
Target sequence (P16473 whole entry, looked up): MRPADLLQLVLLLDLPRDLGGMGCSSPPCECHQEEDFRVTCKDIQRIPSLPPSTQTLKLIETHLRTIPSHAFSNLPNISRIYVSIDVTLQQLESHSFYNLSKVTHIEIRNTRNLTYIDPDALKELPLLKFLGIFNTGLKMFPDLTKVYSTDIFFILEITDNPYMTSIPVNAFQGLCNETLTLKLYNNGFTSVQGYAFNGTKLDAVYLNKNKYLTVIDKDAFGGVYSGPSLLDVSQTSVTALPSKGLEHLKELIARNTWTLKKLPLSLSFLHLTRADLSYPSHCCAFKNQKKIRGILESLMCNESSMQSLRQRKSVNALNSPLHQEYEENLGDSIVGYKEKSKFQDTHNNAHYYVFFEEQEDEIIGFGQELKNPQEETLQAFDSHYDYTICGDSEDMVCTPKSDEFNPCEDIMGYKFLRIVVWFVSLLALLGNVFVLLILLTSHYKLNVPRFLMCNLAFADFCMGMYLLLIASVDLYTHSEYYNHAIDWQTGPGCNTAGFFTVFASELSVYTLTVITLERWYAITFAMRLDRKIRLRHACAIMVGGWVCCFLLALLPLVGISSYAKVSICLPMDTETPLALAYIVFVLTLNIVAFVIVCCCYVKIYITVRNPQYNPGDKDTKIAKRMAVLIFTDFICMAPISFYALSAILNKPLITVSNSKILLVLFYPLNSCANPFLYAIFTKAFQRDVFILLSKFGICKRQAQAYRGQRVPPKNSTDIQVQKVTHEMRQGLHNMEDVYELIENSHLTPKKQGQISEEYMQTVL
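Inhibition of cAMP made by TSHR-expressing cells under TSH stimulation (4nM final, EC80; 2 h, 37 deg C) is quantified with a one-step lysis HTRF kit, anti-cAMP cryptate versus cAMP-d2.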
EPAC1 antagonist – EPAC1 (human) antagonism. Potency, µM (series often up to 115 µM), without a hit: at the highest dose activity change, negative = inhibition, most hits filed as inhibitors. EPAC1 GEF assay, Rap1b-BODIPY-GDP exchange fluorescence. hit rate 0.14% among 360,000;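 further: potency means the concentration at half of the fitted maximal effect; plate controls were vehicle for no effect and positive control for full effect; nearly all actives have a fitted effect of over 50% in size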
Active calls of the source: *; i = inactive; ? = inconclusive; nt = no result given; [ ] = another dose, or the depositor's remark. The list is not random: actives were taken first. Their share in the collection is about 0.5%. Unless noted, the call rests on the fitted dose curve; in most records, active means well fitted curve in the direction sought with a large enough effect; inconclusive means small, poorly fitted or top-dose-only effect, or another doubt; inactive means no such curve, though single readings can be large; an effect the other way counts as inactive or inconclusive.

SMILES	EPAC2 antagonist	EPAC1 agonist	EPAC2 agonist	PTHR1 ag	TSHR antagonist	EPAC1 antagonist
O=C(NC(Nc1nc2ccc([N+](=O)[O-])cc2s1)(C(F)(F)F)C(F)(F)F)c1ccccc1Cl	-25%	-1%	3%	-55%	-83*	-7%
O=C(Nc1cccc(Cl)c1)c1cc(N=Nc2ccc([N+](=O)[O-])cc2Cl)ccc1O	?	-4%	-2%	-45%	-98*	?
CCc1ccc(NC(=O)CCS(=O)(=O)c2ccc3c(c2)oc(=O)n3C)cc1	nt	nt	nt	i	nt	nt
c1ccc(-c2cnn3c(-c4ccccc4)c(-c4ccccc4)nc3n2)cc1	i	13µM*	89µM*	-12%	-4	65%
Nc1ncnc2c1nc(Sc1ccc(Cl)cc1)n2[C@H]1OC2COP(=O)(O)O[C@@H]2C1O (stereo partly drawn)	nt	nt	nt	nt	-7	nt
CC[C@H](CO)Oc1cc(NCc2cccc(N)c2)c2ncn(C(C)C)c2c1	-4%	8%	6%	-60%	nt	-13%
COc1cccc(Nc2nc(Nc3ccc(Cl)c(C(=O)O)c3)nc(C)c2[N+](=O)[O-])c1	11%	6%	4%	i	-1	?
O=C(O)CCc1ccc(-c2ccc(Br)cc2)n1-c1ccc(O)cc1	50µM*	-1%	-8%	i	-11	-16%
CC(C)C1Nc2ccc(S(N)(=O)=O)cc2C2C=CCC21 (stereo not drawn)	-8%	7%	7%	-7%[57.5 µM]	2	-7%
C[C@@H]1CN([C@H](C)CO)C(=O)c2cc(Br)cnc2O[C@@H]1CN(C)C(=O)Nc1ccccc1	1%	-6%	-1%	-16%	nt	2%
O=c1cc(-c2ccc(O)cc2)oc2c(O)c(O)c(O)c(O)c12	-14%	-6%	4%	-8%	-1	6.3µM*
CCCCN(Cc1ccccc1)c1ncnc2nc[nH]c12	?	-22%	-4%	-94%	-70*	-10%
O=C1c2nc3cc(-c4ccccc4)[nH]n3c(=O)c2CN1Cc1ccccc1	2%	1%	-2%	i	0	-1%
NC(=O)c1ccc(-n2nnnc2SCC(=O)c2ccc(O)c(O)c2)cc1	1%	1%	6%	0%	-16	?
O=C1NC(=O)/C(=C/c2cccc3ccccc23)S1	?	-8%	-7%	-11%	-50	?
Cc1cc(S(=O)(=O)N2CCN(CC(=O)N(C)Cc3ccccc3)CC2)ccc1Br	-2%	63µM*	5%	i	-7	-11%
Cc1c(C(=O)NCc2nnc(-c3ccccc3)o2)oc2c(F)cccc12	-3%	-11%	6%	i	4	-30%
COc1ccc(Nc2cc(C(=O)NCCCN3CCN(c4ccc(OC)cc4)CC3)c3ccccc3n2)cc1	nt	nt	nt	-92%	nt	nt
CCOC(=O)c1c(-c2ccccc2)csc1NC(=O)c1cc(-c2cccc(OC)c2)on1	nt	nt	nt	40µM*	nt	nt
COc1ccc(CNC(=O)CCS(=O)(=O)c2cc3c(cc2Cl)NC(=O)CO3)cc1	2%	1%	7%	22%	-120*	-24%
O=c1oc2ccccc2nc1/C=C(O)/C=C\c1ccccc1	27%	5%	63µM*	-11%	-4	-5%
Nc1ncnc2c1ncn2[C@@H]1O[C@H](CNC(=O)[C@@H](N)CO)[C@@H](O)[C@H]1O	-2%	-5%	0%	i	-7	-10%
CN(C)S(=O)(=O)c1cccc(NC(=O)CCCSc2ccccc2)c1	-17%	-4%	-1%	-17%	-24	?
Cc1[nH]n(-c2ncc(-c3ccccc3)s2)c(=O)c1C(c1ccc(Cl)cc1)C(C#N)C#N (stereo not drawn)	-8%	-9%	2%	-42%	-5	50µM*
COc1cccc(N2CCN(c3ncnc4c3[nH]c3ccccc34)CC2C)c1 (stereo not drawn)	nt	nt	nt	nt	-100*	nt
SMILES	EPAC2 antagonist	EPAC1 agonist	EPAC2 agonist	PTHR1 ag	TSHR antagonist	EPAC1 antagonist
CCOc1ccc(S(=O)(=O)NCCC(=O)N2CCN(c3ccccc3O)CC2)cc1	-5%	-3%	5%	-27%	-4	2%
CCOC(=O)N1CCc2c(sc(NCc3ccc(N(CC)CC)cc3)c2C(=O)Nc2cc(OC)ccc2OC)C1	nt	nt	nt	40µM*	nt	nt
COc1cccc(C2c3[nH]c4ccccc4c3CCN2Cc2ncc[nH]2)c1 (stereo not drawn)	50µM*	6%	7%	i	-1	-4%
O=C(N=C1SC2CS(=O)(=O)CC2N1CCc1ccc(F)cc1)C1CCCCC1 (stereo not drawn)	-1%	-15%	-7%	i	2	-1%
COc1ccc(N(CC(=O)Nc2ccccc2OC)S(=O)(=O)c2ccc(NC(C)=O)cc2)cc1	-12%	14%	17%	i	35	-22%
Oc1ccc(C2=Nn3c(nnc3-c3ccco3)SC2)cc1O	?	-1%	28%	-47%[57.5 µM]	-20	45µM*
O=C(NCc1ccccc1)c1ccc2nc(-c3ccco3)c(-c3ccco3)nc2c1	-1%	1%	-2%	-17%	-15	32µM*
CCN(CC)c1ccc(C(=O)OCC(=O)N2CCCC2)cc1	4%	1%	7%	i	-111*	-11%
CCO/C=C1/C(=O)N(c2ccccc2OC)C(=O)c2ccccc21	4%	8%	6%	-10%	-1	1%
CCc1nc2c(OCc3ccc(C(F)(F)F)cc3)cccn2c1N(C)C(=O)c1ccco1	?	-8%	3%	-15%	nt	-14%
Cc1ccc(S(=O)(=O)CCC(=O)c2cccc([N+](=O)[O-])c2)cc1	-2%	10%	14%	i	-105*	-27%
CC1=C(C(=O)OCC(Cl)(Cl)Cl)N2C(=O)C(NC(=O)Cc3ccccc3)C2SC1 (stereo not drawn)	-4%	-3%	1%	-55%	-77*	-22%
CCN(CC(=O)Nc1ccccc1C(F)(F)F)C(=O)CCOc1ccccc1C	1%	45µM*	10%	i	23	-15%
COc1ccc(NC(=S)N(CCCN2CCOCC2)C(C)c2cc3cccc(OC)c3o2)cc1 (stereo not drawn)	-9%	10%	10%	i	-76*	?
C[C@@H]1CN([C@H](C)CO)C(=O)c2cc(Br)cnc2O[C@H]1CN(C)C	4%	-13%	-5%	2%	nt	-10%
O=C(O)c1cccc(NC2=C(Cl)C(=O)c3ccccc3C2=O)c1	-10%	1%	10%	0%	-83*	-24%
CCCS(=O)(=O)c1ncc(Cl)c(C(=O)N2CCN(c3ccc(OC)cc3)CC2)n1	nt	nt	nt	i	nt	nt
Cc1c(C)c2ccc(OCC(=O)Nc3ccc(S(N)(=O)=O)cc3)c(C)c2oc1=O	22%	-3%	-7%	-19%	-6	71µM*
C=C[C@]1(C)C=C2C(=O)[C@@]3(O)OC(=O)[C@@]4(CCCC(C)(C)[C@H]34)[C@@]2(O)CC1	?	-1%	-7%	-63%	nt	?
